# From PubChem BioAssay (EPA / NIEHS)
# Records with an inconclusive call do not appear. Active and inactive are the calls of the source. The calls were made as follows: active = hit-call score of the fitted dose curve at least 0.9, where 1 is the maximum; inconclusive = response in the unintended direction; inactive = score below 0.9.
# Tests used:
# [1] = target: human AMP-activated Protein Kinase, alpha 1 (AMPKa1), PRKAA1 (gene 5562) (UniProt Q13131); assay: NVS_ENZ_hAMPKa1: NovaScreen (NVS) Enzymatic Assay for human AMP-activated Protein Kinase, alpha 1 (AMPKa1) (AID 2283130)
# Chain of human AMP-activated Protein Kinase, alpha 1 (AMPKa1), PRKAA1 (gene 5562) (Q13131 whole entry, looked up): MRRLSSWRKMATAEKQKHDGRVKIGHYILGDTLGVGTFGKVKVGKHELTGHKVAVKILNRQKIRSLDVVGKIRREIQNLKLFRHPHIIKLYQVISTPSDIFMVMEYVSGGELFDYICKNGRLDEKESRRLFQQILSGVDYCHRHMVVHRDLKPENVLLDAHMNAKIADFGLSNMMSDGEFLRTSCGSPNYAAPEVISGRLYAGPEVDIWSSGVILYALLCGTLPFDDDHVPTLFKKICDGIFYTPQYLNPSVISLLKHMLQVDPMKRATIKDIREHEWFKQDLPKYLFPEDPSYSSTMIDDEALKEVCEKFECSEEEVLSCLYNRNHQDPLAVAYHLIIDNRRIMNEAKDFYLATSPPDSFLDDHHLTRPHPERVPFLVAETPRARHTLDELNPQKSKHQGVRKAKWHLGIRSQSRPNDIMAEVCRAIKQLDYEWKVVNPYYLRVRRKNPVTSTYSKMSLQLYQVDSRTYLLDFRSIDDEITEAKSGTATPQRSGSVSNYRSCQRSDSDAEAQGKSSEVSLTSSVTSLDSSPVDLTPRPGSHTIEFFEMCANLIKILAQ
# In short: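 Compounds were screened in duplicate at 25 uM, and those reaching ~30% inhibition were titrated up to 50 uM. The enzyme was recombinant human AMPKα1, and kinase turnover was read by fluorescence/mobility shift 1 h post-dosing as loss of signal versus DMSO.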
# [2] = target: human Epidermal Growth Factor Receptor (EGFR), EGFR (gene 1956) (UniProt P00533); assay: NVS_ENZ_hEGFR: NovaScreen (NVS) Enzymatic Assay for human Epidermal Growth Factor Receptor (EGFR) (AID 2283151)
# Chain of human Epidermal Growth Factor Receptor (EGFR), EGFR (gene 1956) (P00533 whole entry, looked up): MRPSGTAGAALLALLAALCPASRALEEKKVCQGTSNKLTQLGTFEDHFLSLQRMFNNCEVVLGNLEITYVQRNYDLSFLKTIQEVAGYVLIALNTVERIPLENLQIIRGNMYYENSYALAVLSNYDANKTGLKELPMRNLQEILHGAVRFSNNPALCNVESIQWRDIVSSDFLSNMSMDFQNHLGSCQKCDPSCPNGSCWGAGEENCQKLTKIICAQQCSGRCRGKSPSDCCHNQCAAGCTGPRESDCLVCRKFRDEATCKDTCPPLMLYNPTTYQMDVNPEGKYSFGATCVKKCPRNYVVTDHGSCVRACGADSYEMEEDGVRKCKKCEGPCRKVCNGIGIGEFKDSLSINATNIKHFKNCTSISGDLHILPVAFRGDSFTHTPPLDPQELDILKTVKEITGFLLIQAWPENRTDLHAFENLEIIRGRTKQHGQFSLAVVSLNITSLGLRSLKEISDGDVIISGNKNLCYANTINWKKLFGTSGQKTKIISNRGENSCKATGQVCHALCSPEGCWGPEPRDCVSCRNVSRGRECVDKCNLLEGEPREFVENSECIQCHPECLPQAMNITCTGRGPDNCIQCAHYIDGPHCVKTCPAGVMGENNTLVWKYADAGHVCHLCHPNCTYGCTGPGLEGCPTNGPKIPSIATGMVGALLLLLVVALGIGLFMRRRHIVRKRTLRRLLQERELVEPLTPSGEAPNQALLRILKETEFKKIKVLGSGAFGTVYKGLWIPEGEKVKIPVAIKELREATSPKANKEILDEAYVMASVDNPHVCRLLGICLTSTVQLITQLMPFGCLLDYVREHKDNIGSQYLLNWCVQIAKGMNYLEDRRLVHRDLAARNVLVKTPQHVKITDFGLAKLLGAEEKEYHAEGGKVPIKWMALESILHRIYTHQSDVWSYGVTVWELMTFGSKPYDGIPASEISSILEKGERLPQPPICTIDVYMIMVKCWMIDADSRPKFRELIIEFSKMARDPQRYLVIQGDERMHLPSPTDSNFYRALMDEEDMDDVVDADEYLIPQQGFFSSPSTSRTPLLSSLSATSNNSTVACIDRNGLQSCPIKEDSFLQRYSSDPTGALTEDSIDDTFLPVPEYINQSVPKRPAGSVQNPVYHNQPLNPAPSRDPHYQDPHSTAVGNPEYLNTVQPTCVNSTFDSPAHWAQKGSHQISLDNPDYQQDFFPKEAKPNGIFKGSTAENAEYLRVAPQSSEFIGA
# In short: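 Cell-free kinase assay, fluorescence plus electrophoretic mobility shift separating substrate and product, read 1 hour after dosing; loss of signal vs DMSO. Duplicate screen at 25 uM, then concentration-response to 50 uM.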
# [3] = target: human Mitogen-Activated Protein Kinase 1 (MAPK 1), MAPK1 (gene 5594) (UniProt P28482); assay: NVS_ENZ_hMAPK1: NovaScreen (NVS) Enzymatic Assay for human Mitogen-Activated Protein Kinase 1 (MAPK 1) (AID 2283175)
# Chain of human Mitogen-Activated Protein Kinase 1 (MAPK 1), MAPK1 (gene 5594) (P28482 whole entry, looked up): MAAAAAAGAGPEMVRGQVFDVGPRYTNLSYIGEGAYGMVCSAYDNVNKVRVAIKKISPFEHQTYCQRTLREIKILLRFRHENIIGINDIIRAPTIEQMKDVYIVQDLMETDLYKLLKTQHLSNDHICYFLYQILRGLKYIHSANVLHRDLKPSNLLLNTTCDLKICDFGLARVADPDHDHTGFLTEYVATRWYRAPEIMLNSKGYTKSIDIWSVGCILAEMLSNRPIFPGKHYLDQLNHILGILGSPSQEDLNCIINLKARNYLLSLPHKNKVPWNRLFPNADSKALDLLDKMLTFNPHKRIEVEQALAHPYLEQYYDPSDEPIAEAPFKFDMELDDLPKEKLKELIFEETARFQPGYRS
# In short: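 Cell-free recombinant human MAPK1 enzymatic assay, fluorescence/electrophoretic mobility shift read at 1 h; loss of signal vs DMSO. Primary screen in duplicate at 25 uM; actives (e.g. ≥30% inhibition) run as concentration-response up to 50 uM.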
# [4] = target: human Protein Tyrosine Phosphatase Non-receptor Type 2 (PTPN2), PTPN2 (gene 5771) (UniProt P17706); assay: NVS_ENZ_hPTPN2: NovaScreen (NVS) Enzymatic Assay for human Protein Tyrosine Phosphatase Non-receptor Type 2 (PTPN2) (AID 2283207)
# In short: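 Activity measured as fluorescence after mobility-shift separation of substrate and product, 1 h after compound. Duplicate single-point 25 uM primary testing, concentration series for actives; inhibition scored as signal loss relative to DMSO baseline.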
# [5] = target: human Raf-1 Proto-Oncogene, serine/threonine Kinase (RAF1), RAF1 (gene 5894) (UniProt P04049); assay: NVS_ENZ_hRAF1: NovaScreen (NVS) Enzymatic Assay for human Raf-1 Proto-Oncogene, serine/threonine Kinase (RAF1) (AID 2283216)
# Chain of human Raf-1 Proto-Oncogene, serine/threonine Kinase (RAF1), RAF1 (gene 5894) (P04049 whole entry, looked up): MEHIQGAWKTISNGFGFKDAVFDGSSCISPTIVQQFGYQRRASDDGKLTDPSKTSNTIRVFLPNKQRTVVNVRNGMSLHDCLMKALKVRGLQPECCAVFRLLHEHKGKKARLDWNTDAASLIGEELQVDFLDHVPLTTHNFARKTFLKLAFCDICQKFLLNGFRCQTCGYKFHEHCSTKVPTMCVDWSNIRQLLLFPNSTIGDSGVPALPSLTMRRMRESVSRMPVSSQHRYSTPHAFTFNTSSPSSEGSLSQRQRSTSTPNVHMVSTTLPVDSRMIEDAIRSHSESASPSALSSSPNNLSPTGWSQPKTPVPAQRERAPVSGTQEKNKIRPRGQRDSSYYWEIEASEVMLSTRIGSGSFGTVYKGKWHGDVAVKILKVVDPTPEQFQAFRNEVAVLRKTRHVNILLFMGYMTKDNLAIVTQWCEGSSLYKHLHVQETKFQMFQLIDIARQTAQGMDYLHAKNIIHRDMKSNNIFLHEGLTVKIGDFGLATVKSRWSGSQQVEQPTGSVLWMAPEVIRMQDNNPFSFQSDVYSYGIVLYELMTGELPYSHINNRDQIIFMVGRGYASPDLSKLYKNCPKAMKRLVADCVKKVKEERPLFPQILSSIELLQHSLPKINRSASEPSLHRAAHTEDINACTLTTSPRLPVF
# In short: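 Single-point screening at 25 uM (duplicate), followed by singleton concentration-response to 50 uM maximum for chemicals exceeding threshold. Enzyme activity from fluorescent substrate-product mobility-shift separation after 1 h, relative to DMSO.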
# [6] = ATG_M_32_XSP2: Attagene TRANS-FACTORIAL Multi-Species (XSP2) HepG2 Assay for M19 Transcription Factor (Internal Marker) (AID 2283826)
# In short: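 HepG2 cells transiently transfected with GAL4-UAS reporter units; XSP2 panel included 3 nM 6-alpha-fluorotestosterone and 1.5 nM norgestrel for androgen receptor stimulation. Reporter mRNA read 24 h post-dosing by RT-PCR/capillary electrophoresis; fitted upward versus DMSO.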
# [7] = target: human Aurora Kinase A - serine/threonine-protein Kinase 6 (AurA), AURKA (gene 6790) (UniProt O14965); assay: NVS_ENZ_hAurA: NovaScreen (NVS) Enzymatic Assay for human Aurora Kinase A - serine/threonine-protein Kinase 6 (AurA) (AID 2283142)
# In short: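 Recombinant human AurA activity read by fluorescence after mobility-shift separation of product from substrate; 1 hour incubation. Chemicals first run in duplicate at 25 uM, then concentration series to 50 uM if over threshold; fitted relative to DMSO.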
# [8] = target: human Ephrin type-B Receptor 2 (EphB2), EPHB2 (gene 2048) (UniProt P29323); assay: NVS_ENZ_hEphB2: NovaScreen (NVS) Enzymatic Assay for human Ephrin type-B Receptor 2 (EphB2) (AID 2283156)
# Chain of human Ephrin type-B Receptor 2 (EphB2), EPHB2 (gene 2048) (P29323 whole entry, looked up): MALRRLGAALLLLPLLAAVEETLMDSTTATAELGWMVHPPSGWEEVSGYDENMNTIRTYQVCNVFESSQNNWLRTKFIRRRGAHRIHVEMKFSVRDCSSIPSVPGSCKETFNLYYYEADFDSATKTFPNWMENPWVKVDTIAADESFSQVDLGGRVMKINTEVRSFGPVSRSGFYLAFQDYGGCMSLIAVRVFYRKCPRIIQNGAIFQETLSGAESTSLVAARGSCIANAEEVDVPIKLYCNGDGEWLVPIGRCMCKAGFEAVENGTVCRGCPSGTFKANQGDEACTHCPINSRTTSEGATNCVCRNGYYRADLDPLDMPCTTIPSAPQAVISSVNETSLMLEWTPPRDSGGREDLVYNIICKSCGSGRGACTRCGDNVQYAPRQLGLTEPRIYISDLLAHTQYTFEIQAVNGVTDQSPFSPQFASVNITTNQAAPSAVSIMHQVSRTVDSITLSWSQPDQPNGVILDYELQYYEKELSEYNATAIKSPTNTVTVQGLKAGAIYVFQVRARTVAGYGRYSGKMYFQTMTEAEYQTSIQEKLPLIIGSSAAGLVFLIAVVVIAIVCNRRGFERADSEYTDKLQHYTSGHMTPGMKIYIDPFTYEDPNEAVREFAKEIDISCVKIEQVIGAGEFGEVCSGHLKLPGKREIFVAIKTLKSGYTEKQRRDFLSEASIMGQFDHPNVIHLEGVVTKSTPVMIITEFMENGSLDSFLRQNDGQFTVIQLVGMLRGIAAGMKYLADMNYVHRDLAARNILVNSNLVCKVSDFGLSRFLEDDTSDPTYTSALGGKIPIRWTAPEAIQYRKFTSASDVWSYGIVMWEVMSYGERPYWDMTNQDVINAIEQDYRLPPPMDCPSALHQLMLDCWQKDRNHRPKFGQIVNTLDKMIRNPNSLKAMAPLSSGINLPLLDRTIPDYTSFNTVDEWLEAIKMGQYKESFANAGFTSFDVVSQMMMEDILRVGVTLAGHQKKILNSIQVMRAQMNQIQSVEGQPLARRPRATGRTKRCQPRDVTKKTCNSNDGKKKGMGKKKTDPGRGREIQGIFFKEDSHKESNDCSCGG
# In short: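 Compounds were first tested in duplicate at 25 uM, with hits rerun singly in concentration series up to 50 uM. Enzyme activity on fluorescent substrate was read at 1 h by mobility-shift separation, scored as signal loss relative to DMSO.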
# [9] = system: rat Monoamine Oxidase, MAO-A, Central (MAOAC), gene 29253; assay: NVS_ENZ_rMAOAC: NovaScreen (NVS) Enzymatic Assay for rat Monoamine Oxidase, MAO-A, Central (MAOAC) (AID 2283243);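 also: potency refers to inhibition seen as signal drop below DMSO baseline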
# In short: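 Scintillation read-out of MAO-A activity in rat brain lysate, 1.5 h post-dosing. Primary single-concentration screen: 25 uM, duplicate; actives re-tested in concentration series. DMSO = negative control/baseline.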
# [10] = target: human p21 Activated Kinase 4 (PAK4), PAK4 (gene 10298) (UniProt O96013); assay: NVS_ENZ_hPAK4: NovaScreen (NVS) Enzymatic Assay for human p21 Activated Kinase 4 (PAK4) (AID 2283189)
# In short: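 Extracted PAK4 enzyme activity read by fluorescence with mobility-shift separation 1 h after chemical addition. Duplicate single-concentration screen at 25 uM, DMSO as negative control.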
# PPP2CA (gene 5515) = PPP2CA (gene 5515) (UniProt P67775); assay: NVS_ENZ_hPPP2CA: NovaScreen (NVS) Enzymatic Assay for human Protein Phosphatase 2 Aatalytic subunit Alpha (PPP2CA) (AID 2283199)
# Chain of PPP2CA (gene 5515) (P67775 whole entry, looked up): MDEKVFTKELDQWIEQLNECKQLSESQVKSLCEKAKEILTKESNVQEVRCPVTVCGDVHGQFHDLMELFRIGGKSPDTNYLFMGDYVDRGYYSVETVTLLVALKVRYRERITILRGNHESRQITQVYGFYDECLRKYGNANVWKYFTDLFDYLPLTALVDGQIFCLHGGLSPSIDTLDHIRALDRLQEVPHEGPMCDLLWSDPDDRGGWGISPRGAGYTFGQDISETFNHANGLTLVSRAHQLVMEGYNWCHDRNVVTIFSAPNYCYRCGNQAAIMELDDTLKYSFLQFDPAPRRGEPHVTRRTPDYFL
# In short: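 Cell-free phosphatase activity: fluorescent substrate turnover by recombinant human enzyme, resolved by mobility shift at 1.33 h. Compounds passing the 25 uM duplicate primary screen were rerun in singleton series with a 50 uM top concentration.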
# [11] = system: rat Monoamine Oxidase, MAO-A, Peripheral (MAOAP), gene 29253; assay: NVS_ENZ_rMAOAP: NovaScreen (NVS) Enzymatic Assay for rat Monoamine Oxidase, MAO-A, Peripheral (MAOAP) (AID 2283237)
# In short: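 Scintillation counting tracked MAO-A activity in a cell-free rat liver mitochondrial membrane prep, read 1.17 hours after compound addition. Single-point duplicate testing at 25 uM preceded concentration-response follow-up; activity was fitted relative to DMSO.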
# [12] = target: bovine Gamma-Aminobutyric Acid Type A Receptor BDZ, alpha 1 site (GABARa1), GABRA1 (gene 780973) (UniProt P08219); assay: NVS_LGIC_bGABARa1: NovaScreen (NVS) Ligand-Gated Ion Channel Assay for bovine Gamma-Aminobutyric Acid Type A Receptor BDZ, alpha 1 site (GABARa1) (AID 2283321)
# In short: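 Bovine cortex membrane preparation, benzodiazepine site on GABA-A alpha1; specific radioligand displacement read after 0.75 h by filtration and scintillation. Screen at 25 uM, then singleton titrations up to 50 uM; DMSO baseline.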
# [13] = target: rat Monoamine Oxidase, MAO-B, Peripheral (MAOBP), Maob (gene 25750) (UniProt P19643); assay: NVS_ENZ_rMAOBP: NovaScreen (NVS) Enzymatic Assay for rat Monoamine Oxidase, MAO-B, Peripheral (MAOBP) (AID 2283242)
# [14] = target: rat Oxytocin Receptor (OXT), Oxtr (gene 25342) (UniProt P70536); assay: NVS_GPCR_rOXT: NovaScreen (NVS) G Protein-Coupled Receptor Assay for rat Oxytocin Receptor (OXT) (AID 2283330)
# Chain of rat Oxytocin Receptor (OXT), Oxtr (gene 25342) (P70536 whole entry, looked up): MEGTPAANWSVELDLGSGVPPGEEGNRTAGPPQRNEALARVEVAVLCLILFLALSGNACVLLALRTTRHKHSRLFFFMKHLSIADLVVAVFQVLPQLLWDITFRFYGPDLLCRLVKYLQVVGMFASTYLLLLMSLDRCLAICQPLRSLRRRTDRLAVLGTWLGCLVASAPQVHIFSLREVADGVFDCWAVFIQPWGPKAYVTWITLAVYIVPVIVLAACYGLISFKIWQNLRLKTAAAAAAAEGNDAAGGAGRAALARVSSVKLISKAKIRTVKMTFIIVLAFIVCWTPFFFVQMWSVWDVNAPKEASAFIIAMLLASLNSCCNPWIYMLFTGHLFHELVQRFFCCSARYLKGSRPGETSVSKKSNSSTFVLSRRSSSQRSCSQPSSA
# In short: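 Binding to rat uterine membrane receptor was followed by scintillation counting of filter-trapped radioligand after 1 h. A 25 uM duplicate single-point screen preceded concentration series with a top of 50 uM. Signal loss was analysed relative to DMSO.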
# [15] = target: Norway rat Vesicular Monoamine Transporter (VMAT2), neurotransmitter transporter, Slc18a2 (gene 25549) (UniProt Q01827); assay: NVS_TR_rVMAT2: NovaScreen (NVS) Transporter Assay for Norway rat Vesicular Monoamine Transporter (VMAT2), neurotransmitter transporter (AID 2283376);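 also: actives lower the bound radioligand signal below the DMSO level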
# Chain of Norway rat Vesicular Monoamine Transporter (VMAT2), neurotransmitter transporter, Slc18a2 (gene 25549) (Q01827 whole entry, looked up): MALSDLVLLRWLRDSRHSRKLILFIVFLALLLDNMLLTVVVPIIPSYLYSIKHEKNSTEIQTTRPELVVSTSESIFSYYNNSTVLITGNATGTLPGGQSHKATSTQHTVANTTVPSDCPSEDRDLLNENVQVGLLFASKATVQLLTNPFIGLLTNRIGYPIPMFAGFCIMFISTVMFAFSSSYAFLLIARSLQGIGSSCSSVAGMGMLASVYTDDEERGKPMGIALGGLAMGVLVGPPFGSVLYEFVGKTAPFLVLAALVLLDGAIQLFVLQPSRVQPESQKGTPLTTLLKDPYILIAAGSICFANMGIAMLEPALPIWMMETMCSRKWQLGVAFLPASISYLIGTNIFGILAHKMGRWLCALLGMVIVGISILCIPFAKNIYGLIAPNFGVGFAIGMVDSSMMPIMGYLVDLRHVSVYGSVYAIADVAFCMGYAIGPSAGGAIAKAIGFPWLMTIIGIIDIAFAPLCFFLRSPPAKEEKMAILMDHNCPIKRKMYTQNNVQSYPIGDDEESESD
# In short: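 Using rat forebrain membranes, specific radioligand binding to VMAT2 was measured by filtration and scintillation counting after 1 hour. Chemicals screened at 25 uM in duplicate, actives retested in concentration series, DMSO baseline.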
# [16] = target: Voltage-dependent N-type calcium channel subunit alpha-1B (Rattus norvegicus) (UniProt Q02294); assay: NVS_IC_rCaChN: NovaScreen (NVS) Ion Channel Assay for rat Calcium Channel, Type N (CaChN) (AID 2283317)
smiles,measurement,setting,value
CC(C)CCCCCCc1ccc(O)cc1,outcome,[1],inactive
same,outcome,[2],inactive
same,outcome,[3],inactive
same,outcome,[4],inactive
same,outcome,[5],inactive
same,outcome,[6],inactive
CN(C)C(=O)NC1(c2ccccc2)CCN(CC[C@@]2(c3ccc(F)c(F)c3)CN(C(=O)c3ccccc3)CCO2)CC1,outcome,[7],inactive
CCCCCCC(C)OC(=O)COc1nc(F)c(Cl)c(N)c1Cl (stereo not given),outcome,[8],inactive
same,outcome,[9],inactive
CCOC(N)=O,outcome,[3],inactive
CC[C@H](C)C(=O)O[C@H]1C[C@@H](C)C=C2C=C[C@H](C)[C@H](CC[C@@H]3C[C@@H](O)CC(=O)O3)[C@H]21,outcome,[10],inactive
CN1CCC[C@H]1c1cccnc1,outcome,PPP2CA (gene 5515),inactive
CCN(CC)CCNc1ccc(CNC=O)c2sc3ccc(OC)cc3c(=O)c12,outcome,PPP2CA (gene 5515),inactive
same,AC50,[11],9.35 µM (active)
same,outcome,[12],inactive
Cc1occc1C(=O)Nc1ccc(C(=O)N2CCC(F)(F)/C(=C\C(=O)N3CCC(N4CCCCC4)CC3)c3ccccc32)cc1,AC50,[13],9.05 µM (active)
same,AC50,[14],0.119 µM (active)
same,AC50,[15],5.73 µM (active)
CNNCc1ccc(C(=O)NC(C)C)cc1,AC50,[9],18 µM (active)
COC(=O)CCC(=O)OC,outcome,[16],inactive
